The results in this text go back to PubChem BioAssay.

A short description of assay [1]: reducers of endogenous Her2 protein level, primary screen, SKBR3 breast tumor cells, AlphaScreen, ATP viability (AID 461;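 active = Her2 level under about 52% in both replicate screens, with viability over 70% of control, limit read from the data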;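 for Her2 level: lower value means less Her2 protein in the cells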;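 for viability: percent of carrier control wells set as 100% viability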). The conditions noted are these: 18-24 h, measured here: SKBR3 viability, ATP luminescence, at 10 µM.
Assay [2] deals with Receptor tyrosine-protein kinase erbB-2 (Homo sapiens) (UniProt P04626). The description is as above. The settings on record: 18-24 h, at 10 µM, stronger effect = lower value.
Receptor tyrosine-protein kinase erbB-2 (Homo sapiens), sequence (P04626 whole entry, looked up): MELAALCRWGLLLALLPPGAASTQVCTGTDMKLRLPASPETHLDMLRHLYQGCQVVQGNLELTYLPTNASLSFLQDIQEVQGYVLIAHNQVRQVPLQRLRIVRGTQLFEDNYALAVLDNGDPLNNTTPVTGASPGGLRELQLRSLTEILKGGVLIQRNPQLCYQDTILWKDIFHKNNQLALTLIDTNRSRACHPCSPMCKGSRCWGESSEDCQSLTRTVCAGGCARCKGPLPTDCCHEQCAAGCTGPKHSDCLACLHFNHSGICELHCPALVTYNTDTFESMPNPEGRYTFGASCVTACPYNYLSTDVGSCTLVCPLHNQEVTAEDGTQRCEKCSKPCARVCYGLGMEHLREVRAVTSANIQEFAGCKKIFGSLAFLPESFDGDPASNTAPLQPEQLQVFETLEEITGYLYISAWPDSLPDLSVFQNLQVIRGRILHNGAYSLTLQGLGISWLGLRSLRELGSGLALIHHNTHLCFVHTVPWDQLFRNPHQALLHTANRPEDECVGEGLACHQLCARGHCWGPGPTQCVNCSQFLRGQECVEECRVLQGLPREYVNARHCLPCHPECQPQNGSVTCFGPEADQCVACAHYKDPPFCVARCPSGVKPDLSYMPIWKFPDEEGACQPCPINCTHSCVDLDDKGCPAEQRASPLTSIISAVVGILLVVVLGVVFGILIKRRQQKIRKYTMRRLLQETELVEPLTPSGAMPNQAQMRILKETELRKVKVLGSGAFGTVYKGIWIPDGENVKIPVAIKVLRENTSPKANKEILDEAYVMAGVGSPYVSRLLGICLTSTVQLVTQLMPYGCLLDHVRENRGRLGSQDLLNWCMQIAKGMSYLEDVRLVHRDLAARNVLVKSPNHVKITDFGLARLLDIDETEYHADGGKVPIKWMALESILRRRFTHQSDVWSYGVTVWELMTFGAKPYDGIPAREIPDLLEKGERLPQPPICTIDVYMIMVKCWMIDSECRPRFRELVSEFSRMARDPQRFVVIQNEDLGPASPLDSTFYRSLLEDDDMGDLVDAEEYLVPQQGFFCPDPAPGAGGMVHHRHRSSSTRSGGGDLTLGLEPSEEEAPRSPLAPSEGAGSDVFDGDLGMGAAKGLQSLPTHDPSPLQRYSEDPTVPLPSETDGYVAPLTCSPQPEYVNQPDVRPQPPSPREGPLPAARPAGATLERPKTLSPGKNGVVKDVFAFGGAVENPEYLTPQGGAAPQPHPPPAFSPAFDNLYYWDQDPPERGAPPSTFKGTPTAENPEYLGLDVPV
Assay [3] is described as follows: SK-BR-3 cell growth inhibitors, pilot screen, 24 h, human (AID 572;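 active = viability at or below 10% of carrier control in both of two separate runs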;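 note: compound exposure lasted between 18 and 24 h rather than exactly 24 h; 100% = carrier-treated control wells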). The conditions noted are these: SK-BR-3 viability, CellTiter-Glo luminescence, at 10 µM, stronger effect = lower value.
A short description of assay [4]: HUVEC growth inhibition – cell-based, human, primary screen (AID 575;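 active = viability at or below 30% in both replicate assays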;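 note: 100% = median of untreated cell wells with 0.1% DMSO on each plate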). The settings on record: HUVEC proliferation, CellTiter-Glo luminescence, 72 h; at 10 µM; stronger effect = lower value.
Assay [5] can be described thus: growth inhibitors of H69AR lung tumor, primary screen, human, duplicate replicates (AID 580;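 active = viability at or under a set limit in both replicates, limit being median viability minus 3 SD, cut at about 48% in these data, passing the limit was not always enough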;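 note: 100% = mean luminescence of untreated wells and 0% = no signal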). The settings on record: H69AR lung tumor cells viability, ATP luminescence, 72 h; at 10 µM; stronger effect = lower value.
Assay [6] in a line: reversal of MRP1-mediated doxorubicin resistance, pilot screen, H69AR cells, doxorubicin co-treatment (AID 601;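 active = viability loss from added drug above about 55%, and viability with drug at most 40%, in both replicates, limit read from the data, passing the limit was not always enough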). The conditions noted are these: CellTiter-Glo, 72 h, at 10 µM; for differential viability (reversal): stronger effect = higher value.
The nature of assay [7]: 384-well plate pilot, post-Golgi transport modulator project, inhibition of yeast transport mutant growth (AID 636; in the data active = inhibition above about 31%). The conditions noted are these: absorbance 615 nm, about 18 h, stronger effect = higher value.
The nature of assay [8]: growth suppression of yeast trafficking mutant, preliminary HTS, modulators of trafficking downstream of Golgi apparatus project, 1536-format plate, OD 615 nm (AID 637). The settings on record: yeast transport mutant growth, absorbance 615 nm, 18 h; stronger effect = higher value.
Assay [9] can be described thus: OD615 S. cerevisiae growth inhibition, permissive medium, pilot counter-assay, permissive growth control for S. cerevisiae lifespan shortening project (AID 705;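 active = growth inhibition above 25% in both replicates, a cutoff set 3 SD above the mean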). The conditions noted are these: OD615, 24 h, at 10 µM, stronger effect = higher value.
The nature of assay [10]: Restrictive medium S. cerevisiae growth inhibition, OD615, pilot screen of yeast lifespan reduction project, restrictive growth control (AID 706;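 active = growth inhibition above a set limit, 3 SD over mean compound inhibition, in both replicates, cut at about 43% in these data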;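 note: modified DeaD lifespan yeast strain shifted to restrictive glucose medium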). The settings on record: OD615, 48 h, at 10 µM, stronger effect = higher value.
The nature of assay [11]: viability gain of MRP-1-high H69AR cells under doxorubicin, pilot screen, MRP-1 activator project, CellTiter-Glo, duplicate (AID 807;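 active = viability increase at or above a cutoff of the median across tested compounds plus 3 SD, cut at about 8.5% in these data, passing the limit was not always enough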;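 note: compound pretreatment 18-22 h then 72 h combined with doxorubicin; 0% = doxorubicin alone and 100% = vehicle without doxorubicin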). The conditions noted are these: H69AR viability with doxorubicin, CellTiter-Glo luminescence; at 10 µM; stronger effect = higher value.
Assay [12] is described as follows: growth suppression of beta-catenin knockout HCT116, pilot screen, human colon tumor cells (AID 823;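 active = cell viability at or below a set limit in both duplicate runs, the limit being the all-compound median minus 4 SD, cut at about 23% in these data, passing the limit was not always enough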;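 note: 0% = wells killed by 20 µM Hyamine and 100% = untreated DMSO cell wells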). The settings on record: CellTiter-Glo, 60 h, at 10 µM, stronger effect = lower value.
A short description of assay [13]: growth suppression of PTEN-deleted HCT116, pilot screen, cell-based, HCT116 clonal line, CellTiter-Glo (AID 824;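 active = viability at or below 27.92% in each of two runs, the all-compound median minus 4 SD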;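 note: 0% = 20 µM Hyamine control and 100% = vehicle cell control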). The conditions noted are these: 60 h, at 10 µM, stronger effect = lower value.
Assay [14] can be described thus: inhibitors of the yeast RAM network, pilot screen, dse1pr::URA3 reporter, 5-FOA selection (AID 869;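 active = inhibition over a set limit, the all-compound mean plus 3 SD, in both replicate runs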;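 note: 0% = DMSO wells with no growth and 100% = 10 µM 1-NA-PP1 with full growth; RAM network block rescues cells from 5-FOA so hits raise OD615 growth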). The settings on record: S. cerevisiae dse1pr::URA3 5-FOA growth, OD615, 2 d; at 10 µM; stronger effect = higher value; strain carries analog-sensitive mutant Cbk1 kinase.
A short description of assay [15]: RAM signaling pathway blockade in yeast – S. cerevisiae, Pdr1DBD-CYC8 efflux-inhibited sensitized strain, primary screen (AID 1298;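 active = RAM network inhibition above 8.4% in each of two replicates, 3 SD over the compound average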;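 note: 0% = DMSO untreated cells without growth and 100% = 10 µM 1-NA-PP1 full growth; higher means more yeast growth rescued from 5-FOA killing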). The conditions noted are these: S. cerevisiae cbk1-as DSE1-URA3 strain, 5-FOA growth OD615, 2 d; at 50 µM; stronger effect = higher value.
Where [16] appears, read: H69AR cells + 2 uM doxorubicin, measured here: viability with 2 uM doxorubicin, stronger effect = lower value.
[17] abbreviates: H69AR cells, compound alone cytotoxicity.

The structures appear in SMILES notation. Records with an inconclusive call do not appear. The source made the active and inactive calls. Cut-off read from the data, not from the text of the source, unless noted: active = inhibition above about 30%; inactive = the rest.

Consider `Nc1nc2n(n1)C(c1c(F)cccc1Cl)CC(c1ccc(F)cc1)N2` (stereo not drawn), for which the viability is 102% in assay [1]; 102% (inactive) in [3]; 103% (inactive) in [4]; 86.2% (inactive) in assay [5]; 89.6% in assay [6] (setting [16]); 86.2% in [6] (setting [17]). For the same compound, the figures for the viability in [12] and in assay [13] were 89.7% (inactive) and 86.9% (inactive), respectively. Moreover, the Her2 level in [2] is 91.5% (inactive). In [6] (H69AR cells + 2 uM doxorubicin), the differential viability (reversal) is -3.43% (inactive). Further, the inhibition in [7] was -5.2% (inactive); in [8], 0.33% (inactive); in assay [14] it was 0.17% (inactive). Further, the growth inhibition was -4.67% (inactive) in assay [9] and 0.29% (inactive) in [10]. For the same compound, the viability increase in [11] was -2.4% (inactive). For the same compound, the RAM network inhibition in [15] is 3.18% (inactive).
As for `COc1ccc(NC(=O)CSc2nnc(Cc3cccn3C)n2-c2ccc(F)cc2)cc1`, the viability is 96% in [1]; 96% (inactive) in assay [3]; 94.4% (inactive) in assay [4]; 94.8% (inactive) in assay [5]; 110% in [6] (setting [16]); 94.8% in [6] (setting [17]). For the same compound, the viability was 88.8% (inactive) in [12] and 86% (inactive) in [13]. In addition, the Her2 level in assay [2] was 112% (inactive). Further, in assay [6] (H69AR cells + 2 uM doxorubicin), the differential viability (reversal) is -14.7% (inactive). Moreover, the inhibition is -2.27% (inactive) in assay [7], -6.5% (inactive) in assay [8] and 2.56% (inactive) in [14]. The growth inhibition in [9] was 4.66% (inactive); in assay [10] it was 11.6% (inactive). Further, the viability increase in assay [11] is -2.27% (inactive). In addition, the RAM network inhibition in assay [15] was 8.6% (inactive).
As to `Oc1ccccc1-c1nnc(COc2ccc(Cl)cc2Cl)o1`, the viability in [1] is 96%; in [3] it was 96% (inactive); in [4] it was 101% (inactive); in [5], 63.3% (inactive); in assay [6] (setting [16]) it was 76.1%; in assay [6] (setting [17]), 63.3%. Further, the viability in assay [12] was 92.3% (inactive); in assay [13], 86.6% (inactive). In assay [2], the Her2 level was 97.5% (inactive). For the same compound, the differential viability (reversal) in [6] (H69AR cells + 2 uM doxorubicin) was -12.9% (inactive). Further, the inhibition is -8.8% (inactive) in assay [7], 0.5% (inactive) in assay [8] and 1.82% (inactive) in assay [14]. Moreover, the results for the growth inhibition in assay [9] and in [10] were -10.2% (inactive) and -11.7% (inactive), respectively. The viability increase in assay [11] was -1.77% (inactive). In assay [15], the RAM network inhibition was 7.07% (inactive).
As for `CCN1CCN(C(=O)c2oc(=O)c3ccccc3c2-c2ccc(C)cc2)CC1`, the viability was 96% in assay [1]; 96% (inactive) in assay [3]; 98.6% (inactive) in [4]; 96.4% (inactive) in assay [5]; 101% in [6] (setting [16]); 96.4% in [6] (setting [17]). For the same compound, the viability in assay [12] was 91.9% (inactive); in assay [13], 90.5% (inactive). For the same compound, the Her2 level in assay [2] was 102% (inactive). Further, the differential viability (reversal) in [6] (H69AR cells + 2 uM doxorubicin) is -4.83% (inactive). For the same compound, the figures for the inhibition in [7], in [8] and in assay [14] were -3.07% (inactive), 5.9% (inactive) and 2.07% (inactive), respectively. In addition, the growth inhibition in assay [9] was -1.38% (inactive); in assay [10] it was -6.39% (inactive). In addition, the viability increase in assay [11] was -3.04% (inactive). Moreover, in assay [15], the RAM network inhibition was 1.85% (inactive).
Consider `COc1ccc(S(=O)(=O)NCc2ccc3c(c2)OCO3)cc1C(=O)O`, for which the viability in assay [1] was 96.5%; in assay [3], 96.5% (inactive); in assay [4], 109% (inactive); in assay [5], 90.1% (inactive); in assay [6] (setting [16]), 93.4%; in assay [6] (setting [17]) it was 90.1%. Further, the viability in assay [12] was 96.9% (inactive); in assay [13], 95.4% (inactive). In assay [2], the Her2 level was 84.5% (inactive). In addition, the differential viability (reversal) in assay [6] (H69AR cells + 2 uM doxorubicin) was -3.31% (inactive). The inhibition in assay [7] was -4.36% (inactive); in assay [8], -0.33% (inactive); in assay [14], 1.89% (inactive). Besides, the growth inhibition was -4.53% (inactive) in assay [9] and -6.08% (inactive) in [10]. For the same compound, the viability increase in assay [11] was -0.34% (inactive). The RAM network inhibition in [15] is 5.84% (inactive).
Consider `COC(=O)C1=C(N)OC2=C(C(=O)CCC2)C1c1cccs1` (stereo not drawn), for which the viability in assay [1] was 110%; in assay [3] it was 110% (inactive); in assay [4], 93.7% (inactive); in assay [5], 101% (inactive); in [6] (setting [16]), 83.2%; in assay [6] (setting [17]), 101%. Besides, the viability in assay [12] is 94.9% (inactive); in [13], 92.9% (inactive). The Her2 level in assay [2] was 85% (inactive). The differential viability (reversal) in assay [6] (H69AR cells + 2 uM doxorubicin) was 17.8% (inactive). The inhibition is -4.19% (inactive) in [7], 4.1% (inactive) in assay [8] and 2.75% (inactive) in assay [14]. Besides, the figures for the growth inhibition in assay [9] and in [10] were -2.24% (inactive) and -6.3% (inactive), respectively. Also, the viability increase in assay [11] was -2.89% (inactive). Moreover, the RAM network inhibition in [15] was 4.64% (inactive).
On to `Cc1c(NC(=O)c2ccc(Br)o2)c(=O)n(-c2ccccc2)n1C`, for which the viability in assay [1] was 91%; in assay [3] it was 91% (inactive); in [4], 89.2% (inactive); in assay [5], 91.2% (inactive); in assay [6] (setting [16]) it was 86.1%; in assay [6] (setting [17]), 91.2%. The viability is 97.7% (inactive) in assay [12] and 103% (inactive) in assay [13]. For the same compound, the Her2 level in assay [2] was 96% (inactive). The differential viability (reversal) in assay [6] (H69AR cells + 2 uM doxorubicin) was 5.07% (inactive). Besides, the inhibition is -5.06% (inactive) in [7], -1.67% (inactive) in assay [8] and 1.59% (inactive) in [14]. The growth inhibition is -11.6% (inactive) in assay [9] and -4.15% (inactive) in assay [10]. Moreover, in assay [11], the viability increase was 0.9% (inactive). Moreover, in assay [15], the RAM network inhibition was 2.23% (inactive).
As to `CCN(CC)CCNC(=O)c1ccc(CS(=O)(=O)c2ccc(Br)cc2)o1`, the viability is 92.5% in assay [1]; 92.5% (inactive) in [3]; 100% (inactive) in assay [4]; 95.9% (inactive) in assay [5]; 90.1% in assay [6] (setting [16]); 95.9% in [6] (setting [17]). Moreover, the results for the viability in assay [12] and in [13] were 97.1% (inactive) and 96.5% (inactive), respectively. In addition, the Her2 level in assay [2] was 110% (inactive). The differential viability (reversal) in assay [6] (H69AR cells + 2 uM doxorubicin) is 5.79% (inactive). Also, the inhibition in assay [7] is -0.26% (inactive); in assay [8] it was 0.17% (inactive); in assay [14], 0.92% (inactive). Moreover, the growth inhibition is -12.3% (inactive) in assay [9] and -17.7% (inactive) in [10]. In [11], the viability increase was -2.1% (inactive). For the same compound, the RAM network inhibition in [15] is 0.74% (inactive).
With `Cc1ccc(-n2nc(C)c3cc(C(=O)O)sc32)cc1`, the viability in assay [1] was 97%; in assay [3], 97% (inactive); in assay [4], 70.7% (inactive); in assay [5], 87.2% (inactive); in assay [6] (setting [16]) it was 86.8%; in [6] (setting [17]), 87.2%. Further, the viability was 93.1% (inactive) in assay [12] and 94.9% (inactive) in [13]. Also, in assay [2], the Her2 level is 95.5% (inactive). Moreover, the differential viability (reversal) in assay [6] (H69AR cells + 2 uM doxorubicin) was 0.315% (inactive). For the same compound, the inhibition was -2.31% (inactive) in assay [7], -2% (inactive) in assay [8] and 2.74% (inactive) in assay [14]. Further, the growth inhibition in [9] was 16% (inactive); in [10], 21.7% (inactive). Also, the viability increase in assay [11] was -2.19% (inactive). For the same compound, the RAM network inhibition in assay [15] was -1.34% (inactive).
